From PubChem BioAssay (EPA / NIEHS)
Activity calls are given as the source filed them. Rule for the calls: active = hit-call score of the fitted dose curve at least 0.9, where 1 is the maximum; inactive = score below 0.9.

Key:
[1] = ATG_CRE_CIS: Attagene CIS-FACTORIAL HepG2 Assay for human cAMP Responsive Element (CRE) binding protein 3 (AID 2282926); settings: HepG2 CRE cis-reporter, Attagene multiplexed mRNA; actives raise or lower the signal
In short: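 Readout: fluorescently labelled reporter transcripts resolved by capillary electrophoresis after RT-PCR, taken 24 h post-dosing in transfected HepG2. Endogenous transcription factor activity drives each cis-element reporter; gain or loss of signal fitted relative to DMSO control.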

[2] = target: CCAAT/enhancer-binding protein beta (Homo sapiens) (UniProt P17676); experiment: ATG_C_EBP_CIS: Attagene CIS-FACTORIAL HepG2 Assay for human CCAAT/Enhancer Binding Protein (C/EBP) beta (AID 2282927); settings: HepG2 Attagene cis-factorial transcription factor reporter; actives raise or lower the signal
In short: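 RT-PCR/capillary electrophoresis fluorescence of reporter mRNA, 24 h post-dose, in HepG2 cells carrying transfected cis-promoter reporter units. Bidirectional curve fitting against DMSO baseline captures gain or loss of signal.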

[3] = ATG_CMV_CIS: Attagene CIS-FACTORIAL HepG2 Assay for human CMV (Internal Marker) (AID 2282928); settings: HepG2 CMV promoter reporter, transcription factor profiling; actives raise or lower the signal;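 note: endpoint acts as a background internal control marker rather than a target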
In short: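 Bidirectional fits against DMSO are applied to reporter mRNA, read by RT-PCR with capillary electrophoresis, from HepG2 cells exposed 24 h. The endpoint serves as an internal CMV background marker within the cis-factorial reporter panel.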

[4] = ATG_DR4_LXR_CIS: Attagene CIS-FACTORIAL HepG2 Assay for human Liver X Receptor (LXR), DR4 submotif (AID 2282929); settings: HepG2 Attagene DR4 cis-reporter, mRNA transcription; actives raise or lower the signal
In short: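 HepG2 cells transiently transfected with cis-promoter-driven multiplexed reporter units (DR4 element) were dosed for 24 h. Reporter mRNA was quantified by RT-PCR, fluorescent primer extension, HpaI digestion and capillary electrophoresis; bidirectional fitting versus DMSO baseline.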

[5] = target: Aryl hydrocarbon receptor (Homo sapiens) (UniProt P35869); experiment: ATG_Ahr_CIS: Attagene CIS-FACTORIAL HepG2 Assay for human Aryl Hydrocarbon Receptor (Ahr) (AID 2282930); settings: HepG2 AhR cis-factorial reporter transcription; actives raise or lower the signal
In short: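 HepG2 cells transiently transfected with cis-element-driven multiplexed reporter transcription units; endogenous transcription factor activity measured as reporter mRNA 24 h after dosing. RT-PCR, 6-FAM labelling, HpaI digestion, capillary electrophoresis; bidirectional fitting versus DMSO baseline.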

[6] = ATG_AP_1_CIS: Attagene CIS-FACTORIAL HepG2 Assay for human Activator Protein 1 (AP-1) (AID 2282931); settings: HepG2 Attagene cis-factorial AP-1 reporter mRNA; actives raise or lower the signal
In short: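 HepG2 cells transiently transfected with cis-element-driven multiplex reporter units; 24 h compound exposure. Reporter mRNA quantified by RT-PCR, FAM-labelled fragments resolved by capillary electrophoresis; bidirectional fit versus DMSO baseline.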

[7] = ATG_AP_2_CIS: Attagene CIS-FACTORIAL HepG2 Assay for human Activator Protein 2 (AP-2) (AID 2282932); settings: HepG2 AP-2 cis-reporter, Attagene transcription factor profiling; actives raise or lower the signal
In short: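 Cells (HepG2) transfected with promoter-driven reporter constructs, treated 24 h. Total RNA reverse-transcribed, reporter cDNA PCR-amplified, FAM-labelled by primer extension, digested, resolved by capillary electrophoresis. Activity fitted both directions versus DMSO.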

[8] = ATG_BRE_CIS: Attagene CIS-FACTORIAL HepG2 Assay for human Bone Morphogenetic Protein (BMP) Response Element (BRE) (AID 2282933); settings: HepG2 BMP response element reporter, Attagene transcription factor profiling; actives raise or lower the signal
In short: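 Read-out: reporter mRNA induction quantified by RT-PCR and capillary electrophoresis after 24 h chemical exposure of transfected HepG2 cells. Endogenous factor activity on the BMP response element; gain or loss fitted against DMSO baseline.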

[9] = target: Retinoic acid receptor alpha (Homo sapiens) (UniProt P10276); experiment: ATG_DR5_RAR_CIS: Attagene CIS-FACTORIAL HepG2 Assay for human Retinoic Acid Receptor Alpha (RARE), DR5 submotif (AID 2282934); settings: HepG2 Attagene cis-factorial RARE DR5 reporter, mRNA; actives raise or lower the signal;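 for AC50: reporter responds to endogenous RAR alpha beta and gamma in HepG2 not RARA alone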
In short: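 HepG2 cells transiently transfected with multiplexed reporter units under cis (DR5 RARE) promoters, so endogenous transcription factor activity is measured. After 24 h compound exposure, reporter mRNA is quantified by RT-PCR with fluorescent labelling and capillary electrophoresis; bidirectional fitting versus DMSO.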

[10] = target: Transcription factor E2F1 (Homo sapiens) (UniProt Q01094); experiment: ATG_E2F_CIS: Attagene CIS-FACTORIAL HepG2 Assay for human E2F Transcription Factor 1 (AID 2282935); settings: HepG2 Attagene cis-reporter, E2F reporter RNA transcripts; actives raise or lower the signal
In short: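 First, HepG2 cells were transfected with reporter transcription units. Next, they were dosed for 24 h. Then RNA was isolated, converted to cDNA, PCR-amplified, FAM-labeled, HpaI-digested and analyzed by capillary electrophoresis.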

[11] = ATG_E_Box_CIS: Attagene CIS-FACTORIAL HepG2 Assay for human Enhancer Box (E-box) (AID 2282936); settings: HepG2 E-box cis-reporter transcription, actives raise or lower the signal
In short: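 Endogenous transcription factor activity was sensed in human HepG2 liver cells through transfected cis-promoter reporter units. After 24 h of dosing, total RNA was reverse-transcribed and reporter cDNA resolved by capillary electrophoresis.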

[12] = ATG_M_61_CIS: Attagene CIS-FACTORIAL HepG2 Assay for M61 Transcription Factor (Internal Marker) (AID 2282937); settings: HepG2 Attagene CIS-FACTORIAL M61 internal marker reporter; actives raise or lower the signal
In short: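 HepG2 cells transiently transfected with cis-element-driven multiple reporter transcription units, dosed for 24 h. Reporter mRNA measured by RT-PCR, 6-FAM primer-extension labelling, HpaI digestion and capillary electrophoresis; bidirectional fit versus DMSO baseline.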

[13] = ATG_EGR_CIS: Attagene CIS-FACTORIAL HepG2 Assay for human Early Growth Response 1 (EGR1) (AID 2282938); settings: HepG2 Attagene CIS-FACTORIAL EGR reporter mRNA; actives raise or lower the signal
In short: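 HepG2 cells transiently transfected with cis-promoter-driven multiplexed reporter transcription units; reporter mRNA measured 24 h after compound dosing by RT-PCR, 6-FAM primer extension, HpaI digestion and capillary electrophoresis. Bidirectional fit versus DMSO baseline.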

[14] = ATG_M_19_CIS: Attagene CIS-FACTORIAL HepG2 Assay for M19 Transcription Factor (Internal Marker) (AID 2282939); settings: HepG2 Attagene CIS-FACTORIAL M19 internal marker reporter; actives raise or lower the signal
In short: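 Readout: fluorescent reporter-transcript fragments by capillary electrophoresis after RT-PCR. Human HepG2 liver cells carried transfected MRTU constructs reporting endogenous transcription-factor activity; exposure 24 h. Gain or loss of signal fitted relative to DMSO.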

[15] = ATG_Ets_CIS: Attagene CIS-FACTORIAL HepG2 Assay for human Erythroblast Transformation Specific (ETS) (AID 2282941); settings: HepG2 ETS cis-reporter transcription, actives raise or lower the signal
In short: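 Endogenous transcription factor activity read as reporter mRNA via RT-PCR and capillary electrophoresis, with gain or loss fitted bidirectionally against DMSO. Human HepG2 liver cells, transiently transfected CIS reporter constructs, 24 h exposure.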

[16] = target: Hepatocyte nuclear factor 3-beta (Homo sapiens) (UniProt Q9Y261); experiment: ATG_FoxA2_CIS: Attagene CIS-FACTORIAL HepG2 Assay for human Forkhead box A2 (FOXA2) (AID 2282942); settings: HepG2 cis-reporter transcription factor activity, 24 h; actives raise or lower the signal
In short: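 HepG2 cells transiently transfected with multiple cis-regulated reporter transcription units, dosed for 24 h. Reporter mRNA measured by RT-PCR, 6-FAM labelling, HpaI digestion and capillary electrophoresis; bidirectional fitting against DMSO baseline.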

[17] = ATG_FoxO_CIS: Attagene CIS-FACTORIAL HepG2 Assay for human Forkhead box O (FoxO) (AID 2282943); settings: HepG2 Attagene cis-reporter, FoxO element, mRNA; actives raise or lower the signal
In short: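 HepG2 cells transiently transfected with cis-promoter-driven multiple reporter transcription units; 24 h after chemical dosing, reporter mRNA quantified by RT-PCR, fluorescent primer extension, HpaI digestion and capillary electrophoresis. Bidirectional fitting versus DMSO baseline.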

[18] = ATG_GATA_CIS: Attagene CIS-FACTORIAL HepG2 Assay for human GATA Binding Protein (AID 2282944); settings: HepG2 GATA cis-element reporter, Attagene multiplex mRNA; actives raise or lower the signal
In short: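 Read-out: fluorescent reporter mRNA fragments resolved by capillary electrophoresis after RT-PCR. Human liver HepG2 cells carried transiently transfected cis-regulated reporter constructs; chemicals incubated 24 h; gain or loss of signal fitted relative to DMSO.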

[19] = ATG_GLI_CIS: Attagene CIS-FACTORIAL HepG2 Assay for human Zinc Finger Protein GLI1 (AID 2282945); settings: HepG2, Attagene cis-factorial reporter mRNA, GLI element; actives raise or lower the signal
In short: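 HepG2 cells transiently transfected with cis-promoter multiplexed reporter units report endogenous transcription factor activity. After 24 h chemical exposure, reporter mRNA was quantified by RT-PCR, 6-FAM labelling, HpaI digestion and capillary electrophoresis, with bidirectional fitting against DMSO.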

Measured: AC50

Sequence of Hepatocyte nuclear factor 3-beta (Homo sapiens) (Q9Y261 whole entry, looked up): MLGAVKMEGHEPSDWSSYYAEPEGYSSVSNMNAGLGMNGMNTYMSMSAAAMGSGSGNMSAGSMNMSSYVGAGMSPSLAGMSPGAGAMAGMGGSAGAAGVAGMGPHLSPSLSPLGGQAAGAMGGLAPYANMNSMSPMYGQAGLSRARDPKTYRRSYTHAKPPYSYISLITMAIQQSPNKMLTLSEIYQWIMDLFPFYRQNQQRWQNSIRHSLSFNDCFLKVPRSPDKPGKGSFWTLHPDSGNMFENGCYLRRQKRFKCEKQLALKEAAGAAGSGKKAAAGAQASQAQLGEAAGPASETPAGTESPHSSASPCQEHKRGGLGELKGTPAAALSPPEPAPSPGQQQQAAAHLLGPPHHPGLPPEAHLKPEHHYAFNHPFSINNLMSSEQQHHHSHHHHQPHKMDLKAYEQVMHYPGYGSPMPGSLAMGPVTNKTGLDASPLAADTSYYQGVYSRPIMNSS
Sequence of CCAAT/enhancer-binding protein beta (Homo sapiens) (P17676 whole entry, looked up): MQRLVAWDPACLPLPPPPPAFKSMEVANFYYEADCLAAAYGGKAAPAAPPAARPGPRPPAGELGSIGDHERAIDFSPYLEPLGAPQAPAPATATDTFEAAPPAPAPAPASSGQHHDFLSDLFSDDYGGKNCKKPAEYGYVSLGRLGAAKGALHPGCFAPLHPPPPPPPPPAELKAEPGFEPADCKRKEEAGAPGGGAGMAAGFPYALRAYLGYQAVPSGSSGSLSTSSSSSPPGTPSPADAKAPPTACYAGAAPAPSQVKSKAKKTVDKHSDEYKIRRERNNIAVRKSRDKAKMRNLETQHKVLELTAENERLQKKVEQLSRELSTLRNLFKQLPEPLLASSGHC
Sequence of Aryl hydrocarbon receptor (Homo sapiens) (P35869 whole entry, looked up): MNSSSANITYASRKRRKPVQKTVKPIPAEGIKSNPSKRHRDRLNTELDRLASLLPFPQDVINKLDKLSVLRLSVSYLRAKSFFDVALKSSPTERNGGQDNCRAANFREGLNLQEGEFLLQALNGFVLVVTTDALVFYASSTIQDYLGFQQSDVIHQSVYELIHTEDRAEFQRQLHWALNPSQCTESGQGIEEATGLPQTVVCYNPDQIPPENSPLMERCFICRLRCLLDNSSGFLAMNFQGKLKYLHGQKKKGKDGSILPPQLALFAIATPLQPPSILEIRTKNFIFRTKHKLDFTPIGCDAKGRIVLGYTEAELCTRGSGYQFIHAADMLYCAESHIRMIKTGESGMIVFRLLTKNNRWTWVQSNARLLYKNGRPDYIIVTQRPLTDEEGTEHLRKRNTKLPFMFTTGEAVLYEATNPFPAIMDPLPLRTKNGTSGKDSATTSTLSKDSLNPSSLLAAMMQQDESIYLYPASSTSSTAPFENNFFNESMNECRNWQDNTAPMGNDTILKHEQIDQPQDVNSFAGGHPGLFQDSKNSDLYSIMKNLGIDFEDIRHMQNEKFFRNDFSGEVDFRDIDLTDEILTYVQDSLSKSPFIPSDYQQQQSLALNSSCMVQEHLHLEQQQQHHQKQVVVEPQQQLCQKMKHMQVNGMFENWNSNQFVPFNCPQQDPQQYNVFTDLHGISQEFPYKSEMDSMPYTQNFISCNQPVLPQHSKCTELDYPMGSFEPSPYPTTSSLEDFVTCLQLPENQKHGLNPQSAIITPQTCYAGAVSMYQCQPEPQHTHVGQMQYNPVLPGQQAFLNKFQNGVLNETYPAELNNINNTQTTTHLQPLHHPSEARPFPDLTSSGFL
Sequence of Transcription factor E2F1 (Homo sapiens) (Q01094 whole entry, looked up): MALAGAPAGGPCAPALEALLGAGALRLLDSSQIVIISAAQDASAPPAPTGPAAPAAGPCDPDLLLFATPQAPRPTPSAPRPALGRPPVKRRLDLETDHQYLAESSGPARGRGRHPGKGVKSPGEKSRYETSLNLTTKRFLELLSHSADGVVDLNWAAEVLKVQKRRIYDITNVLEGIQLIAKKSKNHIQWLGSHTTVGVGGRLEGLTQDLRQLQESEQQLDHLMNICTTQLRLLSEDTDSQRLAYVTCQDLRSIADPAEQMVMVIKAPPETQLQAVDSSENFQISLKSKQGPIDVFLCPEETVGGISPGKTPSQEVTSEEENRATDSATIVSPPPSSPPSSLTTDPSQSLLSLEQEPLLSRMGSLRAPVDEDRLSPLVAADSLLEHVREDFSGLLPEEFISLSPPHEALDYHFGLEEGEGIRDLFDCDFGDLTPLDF
Sequence of Retinoic acid receptor alpha (Homo sapiens) (P10276 whole entry, looked up): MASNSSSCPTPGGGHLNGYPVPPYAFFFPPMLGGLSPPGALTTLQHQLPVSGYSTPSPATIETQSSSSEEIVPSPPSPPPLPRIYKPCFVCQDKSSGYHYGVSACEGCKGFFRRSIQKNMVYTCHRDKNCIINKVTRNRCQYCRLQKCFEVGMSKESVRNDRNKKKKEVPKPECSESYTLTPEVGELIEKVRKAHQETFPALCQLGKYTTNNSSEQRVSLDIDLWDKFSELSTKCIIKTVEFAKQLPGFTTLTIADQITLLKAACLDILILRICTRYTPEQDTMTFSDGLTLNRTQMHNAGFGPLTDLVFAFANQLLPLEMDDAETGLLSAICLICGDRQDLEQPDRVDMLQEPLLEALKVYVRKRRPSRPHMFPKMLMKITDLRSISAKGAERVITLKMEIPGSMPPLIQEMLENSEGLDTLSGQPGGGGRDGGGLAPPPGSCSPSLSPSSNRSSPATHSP

COc1cc(CCC(C)=O)ccc1O
inactive: all assays above

CCCCC(CC)(CO)CO
inactive: all assays above

CCC1CCCCC1
inactive: all assays above

CCCC(C)C(O)CC (centres undefined)
not listed: [18]
inactive: all other assays above

CC1C2CC(CC2C2CCCC(O)C2)C1(C)C (centres undefined)
inactive: all assays above

C=CC(=C)CCCC(C)(C)OC(C)=O
inactive: all assays above

CCCCCCCCCCCC(=O)OC[C@@H](O)[C@H]1OC[C@H](O)[C@H]1O
inactive: all assays above

COc1cc([C@@H]2c3cc4c(cc3[C@@H](O[C@@H]3O[C@@H]5CO[C@@H](C)O[C@H]5[C@H](O)[C@H]3O)[C@H]3COC(=O)[C@H]23)OCO4)cc(OC)c1O
inactive: all assays above

Clc1cc(Cl)c(-c2c(Cl)c(Cl)cc(Cl)c2Cl)cc1Cl
active: [3] 30.4 µM | [4] 21.8 µM | [6] 35 µM
inactive: all other assays above

[O-]n1ccccc1=S.[O-]n1ccccc1=S.[Zn+2]
active: [11] 976 nM
inactive: all other assays above

CCCC(=O)OC(C)(C)Cc1ccccc1
active: [5] 72.8 µM
inactive: all other assays above

CCOC(=O)c1ccc(N)cc1
inactive: all assays above

C=C(C)CNCC
inactive: all assays above

CC1=CC[C@@]23C[C@@H]1C(C)(C)[C@@H]2CC[C@H]3C
active: [4] 165 µM | [17] 157 µM
inactive: all other assays above

CCCCCCC(=O)c1ccccc1
active: [6] 154 µM | [9] 101 µM
inactive: all other assays above
